The values below come from PubChem BioAssay.

The source made the active and inactive calls. No rule for the calls is given here.

Pantothenate synthetase (Mycobacterium tuberculosis (strain ATCC 25618 / H37Rv)), sequence (P9WIL5 whole entry, looked up): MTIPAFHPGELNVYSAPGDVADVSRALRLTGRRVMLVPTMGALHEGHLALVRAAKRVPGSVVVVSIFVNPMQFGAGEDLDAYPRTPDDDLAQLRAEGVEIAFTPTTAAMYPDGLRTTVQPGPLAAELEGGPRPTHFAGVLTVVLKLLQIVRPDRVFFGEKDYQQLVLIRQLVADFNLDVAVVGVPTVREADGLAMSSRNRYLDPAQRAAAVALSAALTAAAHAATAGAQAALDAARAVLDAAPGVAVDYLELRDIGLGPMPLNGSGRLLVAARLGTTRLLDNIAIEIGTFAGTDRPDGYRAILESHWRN

This assay concerns the target Pantothenate synthetase (Mycobacterium tuberculosis (strain ATCC 25618 / H37Rv)) (UniProt P9WIL5). Put plainly: Recombinant Mtb pantothenate synthetase (PanC) inhibitors, coupled enzyme, confirmatory (AID 375).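 Also: 0% = full reaction with vehicle and 100% = no enzyme background.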 The following applies: coupled enzyme assay; at 10 µM, stronger effect = higher value.
Usually inhibition stands for the share of the control response that was lost under treatment. For `CCCCCc1c(O)nc(SCC(=O)NCC2CCCO2)[nH]c1=O` (configuration not stated), the inhibition was 6% (inactive).

Turning to `O=C(NC1CCCC1)C(c1ccco1)N(Cc1ccccc1)C(=O)c1csnn1` (configuration not stated), the inhibition was 0% (inactive).

Consider `CCCCn1c(CN(C)Cc2ccccc2)nc2c1c(=O)n(C)c(=O)n2C`, for which the inhibition is 0% (inactive).

Take `COc1ccc(N2CCN(C(=O)Cc3ccc(-n4c(=O)[nH]c5ccccc5c4=O)cc3)CC2)cc1`: the inhibition is 6% (inactive).

`CCOc1ccc(C(=O)Cc2ccc3oc(C(=O)O)cc3c2)c(O)c1`: the inhibition was 7% (inactive).

For `C1CCc2nnc(-c3nnc4n3CCCCC4)n2CC1`, the inhibition is 10% (inactive).

Take `CC(=O)Nc1ccc(NC(=O)Cn2cc3c(n2)CCC(C)C3)cc1` (configuration not stated): the inhibition is 3% (inactive).

`COc1nc(N2CCOCC2)nc(-n2cccc2)n1`: the inhibition is 2% (inactive).

Regarding `CCOCCCNC(=O)C(NC(=O)c1ccccn1)c1ccc(C)cc1` (configuration not stated), the inhibition was 0% (inactive).

Regarding `CCOC(=O)/C(C#N)=C(/C)c1ccc(OC)cc1`, the inhibition was 0% (inactive).

For the molecule `COc1ccc(S(=O)(=O)NC(CC(=O)NCc2ccco2)c2ccco2)cc1` (configuration not stated), the inhibition was 3% (inactive).

With `COc1ccc(Cl)cc1N1CCN(CCNC(=O)Nc2ccccc2C)CC1`, the inhibition is 0% (inactive).

Take `COc1ccc(-c2noc(CCCOc3ccccc3)n2)cc1OC`: the inhibition is 7% (inactive).

With `O=C1c2ccccc2C(Nc2ccc(F)cc2F)N1CCN1CCOCC1` (configuration not stated), the inhibition is 0% (inactive).

Turning to `C[C@@H]1C[C@H](O)c2cc(Cl)ccc2N1`, the inhibition is 8% (inactive).

On to `CCOC(=O)N1CCC(N(C(=O)Nc2cccc(OC)c2)C(C)CC)CC1` (configuration not stated), for which the inhibition was 0% (inactive).

As to `COc1ccc(CNc2ccc(C(=O)O)cc2)cc1`, the inhibition was 0% (inactive).
